Holding throughout (experiment): NCI-60 one-dose screen, 48 h (100 = growth as untreated, 0 = no growth, -100 = all killed)
Settings in all cases: 10 µM unless noted

The test system of assay [1] is T-47D breast.
The test system of assay [2] is BT-549 breast.
For assay [3], the system named is MDA-MB-435 melanoma.
The test system of assay [4] is SW-620 colon.
Assay [5] concerns MCF7 breast.
The test system of assay [6] is HCT-116 colon.
The subject of assay [7] is HCC-2998 colon.
The subject of assay [8] is KM12 colon.

Compounds without any hit were thinned out: in the full panel of roughly 83,000, 20% have a hit.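 96-well plates, one dose, 48 hours. Percent growth reported; active if below 10.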 Values without a mark were called inactive. The source made the active and inactive calls.

`NC(=O)C(=Cc1ccc(Cl)cc1)C(N)=O`: the growth in assay [1] is 45.2%; in assay [2], 58.1%; in assay [3], 69.6%; in assay [4] it was 52.2%; in assay [5], 34.4%; in assay [6], 52.2%. The growth in assay [7] is 85.7%; in assay [8], 85.2%.
Take `Cn1cc(-c2nn3c(=O)cc(-c4ccccc4)nc3s2)c2cc(F)ccc21`: the growth in assay [1] was 64.2%; in assay [2] it was 67%; in assay [3], -5.19% (active); in assay [4] it was 41.9%; in assay [5], 34.5%; in assay [6], 32.6%. Moreover, the figures for the growth in assay [7] and in assay [8] were 79.5% and 55.2%, respectively.
Regarding `COc1ccccc1/C=C/C(=O)c1nnn(-c2ccc(C(=O)O)cc2)c1C`, the growth in assay [1] was 87.9%; in assay [2] it was 96.4%; in assay [3], 87.8%; in assay [4] it was 102%; in assay [5], 54.2%; in assay [6], 68%. In addition, the growth was 102% in assay [7] and 93.8% in assay [8].
Take `CCOc1c(C#N)c(Nc2ccc(S(N)(=O)=O)cc2)c(C#N)c2nnc(C)n12`: the growth in assay [1] was 104%; in assay [2], 97.6%; in assay [3], 108%; in assay [4], 108%; in assay [5], 97.2%; in assay [6], 116%. Also, the growth is 106% in assay [7] and 103% in assay [8].
On to `COc1cc(-c2noc(C[C@@H](NC(=O)OCc3ccccc3)C(C)C)n2)cc(OC)c1OC`, for which the growth in assay [1] is 90.2%; in assay [2], 105%; in assay [3], 106%; in assay [4], 98.5%; in assay [5], 87.3%; in assay [6], 101%. Further, the growth is 103% in assay [7] and 105% in assay [8].
Consider `C=CCn1c(SCC(=O)Nc2ccc(OC)cc2)nnc1-c1ccc(Cl)cc1`, for which the growth is 95.5% in assay [1]; 106% in assay [2]; 90.1% in assay [3]; 99.1% in assay [4]; 94.9% in assay [5]; 91.2% in assay [6]. Further, the figures for the growth in assay [7] and in assay [8] were 99.6% and 92.4%, respectively.
For `CC(=O)Oc1ccc(CCN2C(=O)CSC2=S)cc1`, the growth is 41.2% in assay [1]; 95.9% in assay [2]; 69.2% in assay [3]; 47.1% in assay [4]; 33.3% in assay [5]; 75.6% in assay [6]. Further, the growth in assay [7] is 108%; in assay [8], 22.3%.
Take `Cc1ccc(NC(=O)N[C@@H](Cc2cc(F)cc(F)c2)C(=O)NC2C(=O)N3CCC[C@H]3C(=O)N3CCCC[C@H]3C(=O)N[C@@H](C)C(=O)N3C[C@H](C)C[C@H]3C(=O)O[C@H]2C)c(F)c1` (some centres undefined): the growth in assay [1] is 31.5%; in assay [2] it was 28.7%; in assay [3], 21.2%; in assay [4] it was 36.5%; in assay [5], 15.5%; in assay [6] it was 9.88% (active). Also, the values for the growth in assay [7] and in assay [8] were 23.9% and 38.7%, respectively.
For `CC(=O)NC(C)(C)C(=O)N1CCC[C@H]1C(=O)NC(C)(C)C(=O)N[C@@H](C)C(=O)NC(C)(C)C(=O)N[C@@H](C)C(=O)N[C@@H](CCC(N)=O)C(=O)NC(C)(C)C(=O)N[C@H](C(=O)NC(C)(C)C(=O)NCC(=O)N[C@@H](CC(C)C)C(=O)NC(C)(C)C(=O)N1CCC[C@H]1C(=O)N[C@H](C(=O)NC(C)(C)C(=O)NC(C)(C)C(=O)N[C@@H](CCC(N)=O)C(=O)N[C@@H](CCC(N)=O)C(=O)N[C@H](CO)Cc1ccccc1)C(C)C)C(C)C`, the growth in assay [1] was 55.7% [4.25 µM]; in assay [2], 23.5% [4.25 µM]; in assay [3], 71% [4.25 µM]; in assay [4] it was 91% [4.25 µM]; in assay [5], 17% [4.25 µM]; in assay [6] it was 67.7% [4.25 µM]. The growth in assay [7] is 70.3% [4.25 µM]; in assay [8], 98.2% [4.25 µM].
For `O=C(NCCCNc1cc(-c2cn(-c3ccccc3)nc2-c2cccc(O)c2)ccn1)Nc1cccc(C(F)(F)F)c1`, the growth in assay [1] was 39.2%; in assay [2] it was 68.8%; in assay [3], 31.7%; in assay [4], 12.4%; in assay [5] it was 23.7%; in assay [6], 23.1%. For the same compound, the growth is -34.7% (active) in assay [7] and 10.7% in assay [8].
Consider `O=C(Nc1ccccc1)Nc1nc2ccc([N+](=O)[O-])cc2s1`, for which the growth is -14.3% (active) in assay [1]; -11.8% (active) in assay [2]; 2.4% (active) in assay [3]; 11.5% in assay [4]; 2.9% (active) in assay [5]; 4.52% (active) in assay [6]. In addition, the growth in assay [7] is 10.8%; in assay [8] it was 3.66% (active).
With `N#Cc1c(NC(=O)c2ccccc2C(F)(F)F)sc2c1CCC(=O)C2`, the growth in assay [1] was 1.79% (active); in assay [2], 11.7%; in assay [3] it was 0.916% (active); in assay [4] it was 3.92% (active); in assay [5] it was 3.89% (active); in assay [6], 8.03% (active). Besides, the growth in assay [7] is 27.6%; in assay [8], 5.98% (active).
Turning to `NS(=O)(=O)c1ccc(Nc2nc(N/N=C/c3ccc(C(F)(F)F)cc3)nc(Nc3ccccc3)n2)cc1`, the growth in assay [1] was 31.3%; in assay [2], 48.9%; in assay [3] it was 19.9%; in assay [4] it was 54.8%; in assay [5], 10.3%; in assay [6], 9.73% (active). In addition, the growth is 53.1% in assay [7] and 21.7% in assay [8].

The values above are taken from PubChem BioAssay (NCI).
